Shown are actives, neighbours in structure and some others; about 0.99% of the full set was active somewhere.
AmpC detergent = blocks E. coli AmpC beta-lactamase in detergent assay; AmpC hydrolysis of nitrocefin, absorbance 480 nm, 0.01% Triton; 370,000 compounds, 0.041% hits; Potency, µM (doses to about 114 µM), inactives show at the highest dose activity change, negative = inhibition, usual class: inhibitors; active means well fitted curve in the direction sought with a large enough effect; inconclusive means small, poorly fitted or top-dose-only effect, or another doubt; inactive means no such curve, though single readings can be large; an effect the other way counts as inactive or inconclusive;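 further: potency means the concentration at half of the fitted maximal effect; 0% = no-compound wells and -100% = no-enzyme wells; nearly all actives have a fitted effect of over 25% in size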
Target sequence (P00811 whole entry, looked up): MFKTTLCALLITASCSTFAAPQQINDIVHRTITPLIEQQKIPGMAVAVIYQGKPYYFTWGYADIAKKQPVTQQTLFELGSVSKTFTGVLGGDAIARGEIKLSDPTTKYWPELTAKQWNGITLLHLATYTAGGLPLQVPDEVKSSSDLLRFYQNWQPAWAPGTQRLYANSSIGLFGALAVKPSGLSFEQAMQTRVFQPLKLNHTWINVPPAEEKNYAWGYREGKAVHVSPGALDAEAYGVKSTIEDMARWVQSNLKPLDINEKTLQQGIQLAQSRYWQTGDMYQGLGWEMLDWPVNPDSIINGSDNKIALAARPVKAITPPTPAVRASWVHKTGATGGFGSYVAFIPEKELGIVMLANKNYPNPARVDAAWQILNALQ
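AmpC (5.3 nM in the dispensed reagent) in 20 mM phosphate pH 7.0 with 0.01% (detergent screen) or 0.0001% Triton X-100 was preincubated with compounds for 15 min at room temperature. Nitrocefin was then added from an 800 uM solution, and hydrolysis was followed at 480 nm.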
NS1 function inh = inhibitors of influenza NS1 protein function. 270,000 compounds, 0.4% hits. Potency, µM (series often up to 46.1 µM), for the others: at the highest dose activity, positive = more growth; further: potency means the concentration at half of the fitted maximal effect; actives are rising curves; nearly all actives have a fitted effect of over 50% in size
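OD600 was taken as the measure of yeast growth restored by compound in an NS1-expressing S. cerevisiae strain. Cells had been washed out of glucose medium and diluted 1:100 into galactose -URA medium, pH 6.0.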
AmpC inh no detg = blocks E. coli AmpC beta-lactamase in detergent-free assay | AmpC nitrocefin hydrolysis, absorbance 480 nm, 0.0001% Triton | Potency, µM (series often up to 57.1 µM), without a hit: at the highest dose activity change, negative = inhibition, actives largely listed as inhibitors | 330,000 compounds, 0.52% hits; active means well fitted curve in the direction sought with a large enough effect; inconclusive means small, poorly fitted or top-dose-only effect, or another doubt; inactive means no such curve, though single readings can be large; an effect the other way counts as inactive or inconclusive;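 further: potency means the concentration at half of the fitted maximal effect; plate controls were no compound for no effect and no enzyme for full effect; nearly all actives have a fitted effect of over 20% in size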
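20 mM phosphate pH 7.0 + 0.01% (detergent screen) or 0.0001% Triton X-100; 5.3 nM AmpC reagent; cpd preinc 15 min RT; nitrocefin (800 uM stock) to start; A480 q20 s × 4 min; Activity was normalised to no-enzyme and no-compound control wells.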
AMA1-RON2 inh = inhibitors of Plasmodium falciparum AMA1-RON2 interaction | Potency, µM (doses to about 58.2 µM), without a hit: top-dose activity change, negative = inhibition, actives largely listed as inhibitors | AlphaScreen AMA1-biotinylated RON2 peptide binding | 360,000 compounds, 0.2% hits | AID 720542; active means well fitted curve in the direction sought with a large enough effect; inconclusive means small, poorly fitted or top-dose-only effect, or another doubt; inactive means no such curve, though single readings can be large; an effect the other way counts as inactive or inconclusive;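 further: potency means the concentration at half of the fitted maximal effect; 0% = vehicle wells and -100% = peptide control; nearly all actives have a fitted effect of over 45% in size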
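AMA1 (3D7) with his tag at 25 nM final met compounds first, then biotinylated RON2 peptide at 25 nM; detection used donor plus acceptor beads, 10 µg/mL apiece, read by AlphaScreen after 30 min at room temperature.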
SARS PLP yeast = blocks SARS-CoV papain-like protease in a yeast assay; Potency, µM (top dose mostly 32.9 µM), for the others: at the highest dose activity, positive = growth rescue, actives largely listed as activators; AID 485353; 330,000 compounds, 0.19% hits; S. cerevisiae expressing SARS-CoV PLpro, growth rescue; further: potency means the concentration at half of the fitted maximal effect; 0% is about no effect; nearly all actives have a fitted effect of over 55% in size
Flu NS1 inh = influenza NS1 function inhibition validation; shares compounds with NS1 function inh; influenza NS1 function cell assay, 15-point titration; activity change, negative = inhibition, % at 32.9 µM; 1,400 tested, under 10 active; further: 0% is about no effect
Starred values were filed as active, the others as inactive; [ ] = another dose, or the depositor's remark. Unless noted, the call rests on the fitted dose curve.

Results for O=C(Nc1cc(Oc2ccccc2)cc([N+](=O)[O-])c1)C12CC3CC(C1)CC(n1cnc(Cl)n1)(C3)C2 ?
AmpC detergent: -8%; NS1 function inh: 2.2µM*; AmpC inh no detg: -24%; AMA1-RON2 inh: -20%; SARS PLP yeast: 0%; Flu NS1 inh: inconclusive

How did S=C(NCc1cccs1)Nc1cccc(Cl)c1Cl do in these assays?
AmpC detergent: 7%; NS1 function inh: 5%; AmpC inh no detg: -19%; AMA1-RON2 inh: 34%; SARS PLP yeast: inconclusive

What do the screens show for `Oc1cccc(/C=N/Nc2ncnc3c2ncn3Cc2ccccc2)c1`?
AmpC detergent: 2%; NS1 function inh: 10%; AmpC inh no detg: -52%; AMA1-RON2 inh: -11%; SARS PLP yeast: -17%

Results for Cc1ccc(Nc2ncnc3nc[nH]c23)cc1Cl ?
AmpC detergent: -15%; NS1 function inh: -60%; AmpC inh no detg: 6%; AMA1-RON2 inh: 5%; SARS PLP yeast: 8%

What do the screens show for `CC1CN(CCOc2ccc([N+](=O)[O-])cc2)CC(C)O1` (stereo not given)?
AmpC detergent: -10%; NS1 function inh: -2%; AmpC inh no detg: -15%; AMA1-RON2 inh: -15%; SARS PLP yeast: 2%

How did CCc1ccc(N2CC(c3nnc(NC(=O)c4ccco4)s3)CC2=O)cc1 (stereo not given) do in these assays?
AmpC detergent: 17%

Results for O=C(NNc1nc(-c2ccccc2)c2cc(Br)ccc2n1)c1ccc(S(=O)(=O)N2CCOCC2)cc1 ?
AmpC detergent: -13%; NS1 function inh: 11µM*; AmpC inh no detg: 61%; AMA1-RON2 inh: 45%; SARS PLP yeast: 7%; Flu NS1 inh: 34

How did Cc1ccc(-c2ccc(CCC(=O)O)n2CC(=O)O)cc1 do in these assays?
AmpC detergent: 4%; NS1 function inh: 11µM*; AmpC inh no detg: -4%; AMA1-RON2 inh: -4%; SARS PLP yeast: 6%; Flu NS1 inh: 11

What do the screens show for `CCOC(=O)c1ccc(S(=O)(=O)NCC(c2ccc(N(C)C)cc2)c2c[nH]c3ccccc23)cc1` (stereo not given)?
AmpC detergent: -15%; NS1 function inh: 8.9µM*; AmpC inh no detg: -32%; AMA1-RON2 inh: 14µM*; SARS PLP yeast: -19%; Flu NS1 inh: inconclusive

What do the screens show for `CC(C)C[C@H](NC(=O)c1nc[nH]c1C(=O)NC(c1ccccc1)c1ccccc1)C(=O)OC(C)(C)C`?
AmpC detergent: 10%; NS1 function inh: 10µM*; AmpC inh no detg: -11%; AMA1-RON2 inh: 79%; SARS PLP yeast: 0%; Flu NS1 inh: 15

Results for COc1cc(/C=C2/SC(=S)N(Cc3ccccc3)C2=O)ccc1O ?
AmpC detergent: 16%; NS1 function inh: 22%; AmpC inh no detg: -37%; AMA1-RON2 inh: -8%; SARS PLP yeast: -4%

How did O=C(NNC(=S)NC1CCCCC1)c1cccs1 do in these assays?
AmpC detergent: 4%; NS1 function inh: 2.5µM*; AmpC inh no detg: -1%; AMA1-RON2 inh: 30%; SARS PLP yeast: inconclusive; Flu NS1 inh: 11

How did Cc1cc(-c2nnc3n2N=C(c2ccc(-c4ccccc4)cc2)CS3)n[nH]1 do in these assays?
AmpC detergent: -1%; NS1 function inh: 3.2µM*; AmpC inh no detg: 12%; AMA1-RON2 inh: -7%; SARS PLP yeast: -15%; Flu NS1 inh: inconclusive

Results for C/C(=N\NC(=S)Nc1ccc(C)c(C)c1)c1ccc(N2CCOCC2)cc1 ?
AmpC detergent: inconclusive; NS1 function inh: 7.9µM*; AmpC inh no detg: 0%; AMA1-RON2 inh: 0%; SARS PLP yeast: -22%; Flu NS1 inh: inconclusive

How did COc1cccc(-c2noc(-c3cc(C(C)C)[nH]n3)n2)c1OC do in these assays?
AmpC detergent: 5%

Results for Cc1cc(=O)n(CCc2ccccc2)c(O)c1C#N ?
AmpC detergent: -3%; NS1 function inh: -8%; AmpC inh no detg: 2.5µM*; AMA1-RON2 inh: -13%; SARS PLP yeast: -18%

How did Cc1nn(C)c(Oc2cccc(Cl)c2)c1C#N do in these assays?
AmpC detergent: -11%; AmpC inh no detg: -2%; AMA1-RON2 inh: 21%; SARS PLP yeast: 0%

How did CN(N=O)c1cc(O)ccc1O do in these assays?
NS1 function inh: 18µM*; Flu NS1 inh: inconclusive

What do the screens show for `O=C(c1ccccc1)[C@H]1[C@H](c2ccccc2)[C@@]2(N=C(c3ccccc3)OC2=O)C2c3ccccc3C=NN21` (stereo not given in full)?
AmpC detergent: -12%; NS1 function inh: 2.5µM*; AmpC inh no detg: -14%; SARS PLP yeast: 2%; Flu NS1 inh: -17

How did O=C1CC(c2ccco2)CC(O)=C1C=NCC1CCNCC1 (stereo not given) do in these assays?
AmpC detergent: -9%; NS1 function inh: 10µM*; AmpC inh no detg: -17%; AMA1-RON2 inh: -6%; SARS PLP yeast: 5%; Flu NS1 inh: 2

Results for COc1ccc(CN2CCN(C(=O)CCC(=O)Nc3nnc(CC(C)C)s3)CC2)cc1F ?
AmpC detergent: -8%; NS1 function inh: 2.2µM*; AmpC inh no detg: 165%; AMA1-RON2 inh: 2%; SARS PLP yeast: 15%; Flu NS1 inh: inconclusive

What do the screens show for `O=C(NNc1nc(-c2ccc(Cl)cc2)cs1)c1ccco1`?
AmpC detergent: 1%; NS1 function inh: 3.2µM*; AmpC inh no detg: -41%; AMA1-RON2 inh: 54%; SARS PLP yeast: -30%; Flu NS1 inh: -6

How did COc1ccc(S(=O)(=O)N2CCOC2CNC(=O)C(=O)NCCc2c[nH]c3ccccc23)cc1 (stereo not given) do in these assays?
AmpC detergent: inconclusive; NS1 function inh: 9%; AmpC inh no detg: -13%; AMA1-RON2 inh: 3%; SARS PLP yeast: 11%

How did CSc1nn(Cc2ccc(C)cc2)c(N)c1S(=O)(=O)c1ccccc1 do in these assays?
AmpC detergent: 20%

How did Cc1ccc(C)c(CSc2nc(-c3ccccc3F)nc3c2Cc2c(CO)cnc(C)c2O3)c1 do in these assays?
AmpC detergent: 14%

How did O=C(Nc1nnc(SCc2ccc(F)cc2)s1)C1Cc2ccccc2CN1C(=O)c1ccco1 (stereo not given) do in these assays?
AmpC detergent: 0%; NS1 function inh: 7.9µM*; AmpC inh no detg: -36%; AMA1-RON2 inh: 58%; SARS PLP yeast: -1%; Flu NS1 inh: 6

How did Cc1sc2c(c1C)c(=O)n(-c1cccc(C(F)(F)F)c1)c(=O)n2Cc1ccccc1C#N do in these assays?
AmpC detergent: 18%

What do the screens show for `O=C1C2CCCN2C(c2cccnc2)N1c1cccc(Cl)c1` (stereo not given)?
AmpC detergent: inconclusive; NS1 function inh: 3.5µM*; AmpC inh no detg: -9%; AMA1-RON2 inh: 0%; SARS PLP yeast: 2%; Flu NS1 inh: -9

Results for O=C(Nc1nc(-c2ccc([N+](=O)[O-])cc2)cs1)c1c(F)cccc1F ?
AmpC detergent: -2%; NS1 function inh: 13%; AmpC inh no detg: -12%; AMA1-RON2 inh: 6%; SARS PLP yeast: 0%

Results for O=C(N/N=C/c1ccc(O)cc1)c1cccc(C(F)(F)F)c1 ?
AmpC detergent: 2%; NS1 function inh: -9%; AmpC inh no detg: -19%; AMA1-RON2 inh: 58%; SARS PLP yeast: inconclusive

How did Oc1ccc(CN2CCCCC2)c2cccnc12 do in these assays?
AmpC detergent: -1%; NS1 function inh: 11%; AmpC inh no detg: -17%; AMA1-RON2 inh: -95%; SARS PLP yeast: -77%

How did O=C(CSc1nc2ccccc2nc1Cc1ccc(Cl)cc1)N1CCCCC1 do in these assays?
AmpC detergent: -9%
